This is a sample that favours compounds with a hit; in the whole collection about 1.2% have one here.
AMA1 RON2 block: disrupts binding of P. falciparum AMA1 to RON2; Potency, µM (top dose mostly 58.2 µM), without a hit: at the highest dose activity change, negative = inhibition, hits mostly inhibitors; AlphaScreen AMA1-biotinylated RON2 peptide binding; 360,000 tested, 0.2% active;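 also: 0% = vehicle wells and -100% = peptide control; nearly all actives have a fitted effect of over 45% in size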
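AMA1 (3D7) with his tag at 25 nM final met compounds first, then biotinylated RON2 peptide at 25 nM; detection used donor plus acceptor beads, 10 µg/mL apiece, read by AlphaScreen after 30 min at room temperature.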
Tb PYK inh: blocks Trypanosoma brucei pyruvate kinase. Q57TT1. TbPYK enzyme, Kinase-Glo Plus ATP luminescence, 45 min. Potency, µM (highest dose often 76.8 µM), without a hit: at the top dose activity, negative = inhibition, hits mostly inhibitors. 410,000 tested, 0.12% active. AID 624173; also: % is scaled to controls: 0 for no effect and ±100 for the full control effect; nearly all actives have a fitted effect of over 50% in size
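Luminescent Kinase-Glo Plus end-point after 45 min room-temperature reaction of T. brucei pyruvate kinase started with 130 uM ADP (final). Buffer TEA 50 mM pH 7.2 with KCl, MgCl2, BSA, Tween-20; titration-based qHTS with fitted concentration-effect curves.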
Giardia FBPA inh-1: Giardia lamblia aldolase inhibition. A8B2U2. purified Giardia FBPA. Potency, µM (highest dose often 59.6 µM), for the others: top-dose activity, negative = inhibition, hits mostly inhibitors. 290,000 tested, 0.71% active. AID 2451; also: % is scaled to controls: 0 for no effect and ±100 for the full control effect; nearly all actives have a fitted effect of over 55% in size
Target sequence (A8B2U2 whole entry, looked up): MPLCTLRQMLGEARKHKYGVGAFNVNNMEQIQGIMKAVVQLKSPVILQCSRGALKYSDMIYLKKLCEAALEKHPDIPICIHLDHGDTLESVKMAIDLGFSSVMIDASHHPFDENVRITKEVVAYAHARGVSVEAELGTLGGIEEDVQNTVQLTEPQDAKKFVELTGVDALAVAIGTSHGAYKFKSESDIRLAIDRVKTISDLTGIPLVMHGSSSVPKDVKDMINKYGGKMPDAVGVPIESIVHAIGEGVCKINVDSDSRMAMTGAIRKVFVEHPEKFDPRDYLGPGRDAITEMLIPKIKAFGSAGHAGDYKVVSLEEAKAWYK
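40 nM FBPA preincubated 10 min at RT with compound (up to 57.5 uM final), then substrate plus GAPDH/TPI/NAD/arsenate coupling and diaphorase/resazurin added. Fluorescence read after 20 min at RT, 525/598 nm.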
LmPK inh: LmPK (Leishmania mexicana) enzyme inhibition; Q27686; purified LmPK, Kinase-Glo ATP luminescence, 1 h; Potency, µM (series often up to 57.5 µM), inactives show at the top dose activity change, negative = inhibition, usual class: inhibitors; 290,000 tested, 0.37% active; AID 1721; also: % is scaled to controls: 0 for no effect and ±100 for the full control effect
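Kinase-Glo luminescence read after 1 h RT reaction of 0.1 nM LmPK with 0.5 mM PEP and 0.1 mM ADP. Activity scaled between uninhibited and enzyme-free controls.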
NS1 inh: inhibitors of influenza NS1 protein function; AID 2326; 270,000 tested, 0.4% active; Potency, µM (series often up to 46.1 µM), for the others: top-dose activity, positive = more growth; calls by dose curve; also: actives are rising curves; nearly all actives have a fitted effect of over 50% in size
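Recovery from NS1-induced slow growth read by OD600 in budding yeast switched to galactose assay medium (pH 6.0, -URA) at 1:100 dilution. Compound 23 nl per well; the matching strain lacking NS1 serves as control.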
Giardia growth: inhibitors of Giardia lamblia growth | shares compounds with Giardia FBPA inh-1 | Giardia lamblia trophozoite growth inhibition | 1,500 tested, 5% active | Potency, µM (series often up to 57.5 µM), for inactives: top-dose activity change, negative = inhibition, actives largely listed as inhibitors | AID 2785;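 also: trophozoites exposed to compound for 48 h at 37 °C; % is scaled to controls: 0 for no effect and ±100 for the full control effect; nearly all actives have a fitted effect of over 70% in size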
Mammal cell tox: toxic to mammalian cells in Giardia aldolase counter-screen. 1,500 tested, 4% active. AID 2786. shares compounds with Giardia FBPA inh-1. mammalian cell viability counter-screen, qHTS. Potency, µM (doses to about 57.5 µM), without a hit: top-dose viability change, negative = toxicity, most hits filed as inhibitors;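 also: Chinese hamster ovary cells used as mammalian cytotoxicity surrogate; viability measured as cellular ATP by luminescence; compound exposure lasted 48 h before reading; % is scaled to controls: 0 for no effect and ±100 for the full control effect; nearly all actives have a fitted effect of over 60% in size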
Giardia FBPA inh-2: confirmation of Giardia fructose-bisphosphate aldolase inhibitors. AID 2787. Potency, µM (highest dose often 57.5 µM), for the others: top-dose activity change, negative = inhibition, most hits filed as inhibitors. 1,500 tested, 5% active. shares compounds with Giardia FBPA inh-1. purified Giardia aldolase enzyme activity, qHTS; also: % is scaled to controls: 0 for no effect and ±100 for the full control effect; nearly all actives have a fitted effect of over 45% in size
Rabbit FBPA inh: selectivity test for Giardia aldolase inhibitors: rabbit aldolase; Potency, µM (series often up to 57.5 µM), for inactives: at the highest dose activity, negative = inhibition, hits mostly inhibitors; 1,500 tested, 4% active; Rabbit muscle FBPA enzyme inhibition, selectivity counter-screen; shares compounds with Giardia FBPA inh-1; also: % is scaled to controls: 0 for no effect and ±100 for the full control effect; nearly all actives have a fitted effect of over 60% in size
Target sequence (P00883 whole entry, looked up): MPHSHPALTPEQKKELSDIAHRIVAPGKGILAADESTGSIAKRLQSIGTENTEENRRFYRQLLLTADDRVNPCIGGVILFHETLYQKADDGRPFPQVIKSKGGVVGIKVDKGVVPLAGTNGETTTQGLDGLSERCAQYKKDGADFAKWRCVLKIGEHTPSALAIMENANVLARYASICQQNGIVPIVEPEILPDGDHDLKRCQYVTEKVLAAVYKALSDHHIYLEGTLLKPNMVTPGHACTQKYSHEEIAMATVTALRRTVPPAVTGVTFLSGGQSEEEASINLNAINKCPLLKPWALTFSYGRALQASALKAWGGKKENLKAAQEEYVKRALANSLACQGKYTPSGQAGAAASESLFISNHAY
GAPDH counter: GAPDH inhibition flagged for Giardia aldolase hits; 1,500 tested, 6% active; Potency, µM (doses to about 57.5 µM), for the others: at the highest dose activity change, negative = inhibition, actives largely listed as inhibitors; GAPDH coupling enzyme counterscreen, biochemical, qHTS; shares compounds with Giardia FBPA inh-1; also: % is scaled to controls: 0 for no effect and ±100 for the full control effect; nearly all actives have a fitted effect of over 55% in size
* hit, by the source's call; ? = inconclusive; / = not tested or not shown; [ ] = another dose, or the depositor's remark. Unless noted, calls follow the shape of the dose curve; as a rule, active = well fitted curve in the direction sought with a large enough effect; inconclusive = small, poorly fitted or top-dose-only effect, or another doubt; inactive = no such curve, though single readings can be large; an effect the other way counts as inactive or inconclusive. Potency is read from the fitted curve at half-maximal effect.

SMILES | AMA1 RON2 block | Tb PYK inh | Giardia FBPA inh-1 | LmPK inh | NS1 inh | Giardia growth | Mammal cell tox | Giardia FBPA inh-2 | Rabbit FBPA inh | GAPDH counter
CCOc1cc(C(=O)NC(=S)Nc2cccnc2)cc(OCC)c1OCC | 14% | 7% | 11µM* | 0% | 4% | 3%[10.4 µM] | 8% | -1% | 7% | 9%
O=C(NNC(=O)c1ccccc1[N+](=O)[O-])c1cnccn1 | 83% | 4% | 20µM* | 3% | 10% | ? | -13% | 2% | 1% | -4%
CC(C)CC(=O)N[C@H](C(=O)N[C@H](C(=O)N[C@@H](CC(C)C)[C@H](O)CC(=O)N[C@@H](C)C(=O)N[C@@H](CC(C)C)[C@H](O)CC(=O)O)C(C)C)C(C)C | / | / | 6%[21.7 µM] | / | / | / | / | / | / | /
CC(=O)/C(=N\Nc1ccccc1)Sc1nncn1C | 19% | ? | 3.5µM* | -13% | 22% | 17%[10.4 µM] | -1% | 3% | -4% | 3%
CCOC(=O)c1c(NC(=O)CC)sc2c1CCN(Cc1ccccc1)C2 | -9% | 0% | 11µM* | 3% | -18% | ? | -17% | 5% | 11% | -9%
N#CC(=Cc1ccc(O)c(O)c1)C(N)=S | / | / | ? | / | 12% | / | / | / | / | /
O=S(=O)(C[C@H](O)C(Cl)(Cl)Cl)NNc1ccccc1 | / | / | / | / | -6% | / | / | / | / | /
COc1ccc(-n2c(=S)[nH]c3ccc(C)cc3c2=O)cc1 | 27% | 1% | / | / | / | / | / | / | / | /
Nc1nnc(-c2ccco2)s1 | 3% | 1% | 6.3µM* | 4% | 0% | 5% | -14% | 1% | 4% | 1%
CC(C)=CCC/C(C)=C/CC/C(C)=C/CC/C(C)=C/CC1=C(C)C(=O)c2ccccc2C1=O | -8% | 3% | ? | -5% | 5% | / | / | / | / | /
O=C1ON=C(c2ccccc2)/C1=C/c1ccc(O)c(O)c1 | 46% | -29% | 4µM* | ? | 5% | ? | -14% | -25% | -19% | 2%
O=C(c1cccc(F)c1)N1CCC2(CC1)CCN(c1ncccn1)CC2 | / | 5% | 5% | / | / | / | / | / | / | /
O=[N+]([O-])c1ccc(O)c(/C=N/NC2=NS(=O)(=O)c3ccccc32)c1 | -7% | -24% | 8.9µM* | -6% | / | -6%[38.3 µM] | -14% | ? | 1% | -16%
NS(=O)(=O)c1ccc(-c2ccc(/C=C3\C(=O)Nc4ccccc43)o2)cc1 | / | / | 13% | 6% | 10% | / | / | / | / | /
Cc1cc(C(=O)COC(=O)c2ccccc2O)c(C)n1CC1CCCO1 (stereo unspecified) | -21% | -12% | / | / | / | / | / | / | / | /
C[n+]1cccc2c(Br)ccc([O-])c21 | -22% | -10% | 0.18µM* | -6% | 2% | 20µM* | -16% | 4µM* | 13µM* | 4.5µM*
CC(C)CCCC(C)C1CCC2C3CC[C@H]4CC(=O)CC[C@@]4(C)C3CC[C@@]12C (stereo partly specified) | / | / | -1% | / | / | / | / | / | / | /
CCN(c1ccccc1)S(=O)(=O)c1ccc(C(=O)Nc2nnc(C3CC3)o2)cc1 | 74% | 3% | 8.9µM* | 4% | / | 45µM* | -19% | -1% | 12% | 5%
Cn1[nH]c(-c2ccccc2)c(/C=N/O)c1=O | 56% | -2% | 16µM* | 2% | / | 5%[10.4 µM] | 28% | -12% | -4% | 6%
COc1cc(NS(=O)(=O)c2ccc(NC(=S)NC(=O)c3cccs3)cc2)nc(OC)n1 | 64% | -9% | 1% | 11% | ? | / | / | / | / | /
O=c1[nH]sc2cc(F)ccc12 | -1% | ? | ? | 23% | / | / | / | / | / | /
COc1ccccc1NCC(O)COc1ccc(C(C)(C)C)cc1 (stereo unspecified) | ? | -2% | 18µM* | -2% | 5% | ? | 9% | -12% | -1% | -12%
Cc1ccccc1C(=O)NNC(=S)NC(=O)c1ccccc1 | 61% | -19% | ? | 3% | -137% | -11%[38.3 µM] | -27% | 13% | 4% | 2%
CC(C)CC(=O)N1CCC(N(CCc2ccccc2)Cc2ccccc2)CC1 | -29% | 12% | 25µM* | -1% | 1% | -12% | -8% | 0% | 0% | 6%
Cn1ccnc1SC(C(=O)O)c1ccccc1 (stereo unspecified) | -15% | 2% | 14µM* | -4% | -9% | ? | 20% | 5% | 6% | 3%
SMILES | AMA1 RON2 block | Tb PYK inh | Giardia FBPA inh-1 | LmPK inh | NS1 inh | Giardia growth | Mammal cell tox | Giardia FBPA inh-2 | Rabbit FBPA inh | GAPDH counter
CCOC(=O)c1ccccc1NC(=O)CN1CCCN(Cc2cc(C)ccc2C)S1(=O)=O | / | 14%[15.4 µM] | / | / | / | / | / | / | / | /
COC(=O)N[C@@H](c1cccc(C)c1)C(C(C)=O)C(=O)OC (stereo partly specified) | / | / | -1% | / | / | / | / | / | / | /
CCc1nnc(-n2nc(C)cc2-c2ccccc2)n1N | 0% | 0% | ? | -1% | 4% | / | / | / | / | /
COc1cc(/C=C2\SC(c3ccc(C)cc3)=NC2=O)ccc1O | 0% | ? | 18µM* | 28µM* | -3% | 26% | -3% | ? | -30% | -1%
NC(=S)NNc1c(F)c(F)c(F)c(F)c1F | 43% | -2% | 16µM* | -1% | / | -1%[10.4 µM] | -12% | -11% | 5% | 1%
Cc1ccnc2nc(C(=O)Nc3nc(-c4ccccn4)cs3)nn12 | -89% | -20% | 16µM* | -2% | -4% | ? | -7% | 6% | -17% | -8%
CCOc1ccc(NC(=O)CC(NCc2ccccn2)C(=O)O)cc1 (stereo unspecified) | -94% | -1% | 5µM* | -2% | / | -14%[38.3 µM] | 22% | 13% | -5% | -25%
c1ccc2c3c(cc(N4CCOCC4)c2c1)OC1(N2CCOCC2)CCCCC1O3 (stereo unspecified) | -4% | 1% | 0.56µM* | 3% | -10% | ? | -9% | 7.1µM* | ? | 25µM*
CCN(CC)c1ccc(S(=O)(=O)N2CCOCC2)cc1NC(=O)CNCc1ccccc1 | -1% | -4% | ? | -2% | -6% | / | / | / | / | /
COc1ccc(NC(=O)CC(NCc2ccccn2)C(=O)O)cc1 (stereo unspecified) | 19% | 0% | 11µM* | 0% | 3% | 20% | 10% | 14% | -12% | -11%
Cc1ccc(Cl)cc1NC(=O)C1CCCN(S(=O)(=O)c2c(C)noc2/C=C/N(C)C)C1 (stereo unspecified) | / | 0% | / | / | / | / | / | / | / | /
Cc1ccc(/C(N)=N/OC(=O)c2ccco2)cc1 | 0% | -9% | 2% | ? | -35% | / | / | / | / | /
